# Test results published in the supplement of paper PMC10338343.
# ± gives the standard deviation. The full ranking holds about 8,200 sequences; the median of “pre-steady-state target cleavage rate” is about 0.024, and the highest 2% start at about 1.3. What follows is part of a selection rich in the highest values, with near analogues and random picks from the rest.
# Test system: MIWI (PIWIL1) piRISC loaded with L1MC piRNA (30 nt)
# Assay: pre-steady-state target cleavage rate (min^-1); MIWI and MILI are mouse PIWI proteins and EfPiwi is from a freshwater sponge; tags in brackets are library labels; higher = faster piRNA-guided slicing of the target
# Conditions: guide: L1MC piRNA 5'p-UAACUAAAUACUAUGCAAGCUGUAGGUCCU
# Method in brief: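 A burst-and-steady-state fit was used to obtain the pre-steady-state cleavage rate. The input data were sequencing reads of uncleaved targets, normalised to depth and to weakly complementary targets, from a […] transcribed, DNA-blocked target RNA library mixed with 1 nM active affinity-purified piRISC holding one synthetic guide, with or without 500 nM GTSF1 partner protein, in HEPES–potassium acetate buffer at 33 °C for 0–8 or 0–960 min. Three trials were pooled and k3 was capped at 0.0001 min^-1.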
# [1] = auxiliary factor: 500 nM mouse GTSF1
# [2] = auxiliary factor: none (no GTSF1)
# 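Also: 1 nM active piRISC with 0.1 nM target library at 33 °C single turnover.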
Sequence,pre-steady-state target cleavage rate [1],pre-steady-state target cleavage rate [2]
UCCUGGAUGUCGAACGUAUCUAAUUAGUAA,,< 0.0001
UCCUCCUACAGCUUGCAUGGUAUUUAGUUA,1.66 ± 0.078,0.0582 ± 0.011
AGGACCUACUGCUUGCAUAGUAUUUAGUAA,0.861 ± 0.077,0.0651 ± 0.012
UCGACCUACAGCCUGCAUAGUAUUUAGUUA,1.41 ± 0.038,0.0857 ± 0.015
AGGACCUACAGCGUGCAUAGUAUUUAGUUA,1.34 ± 0.054,0.0658 ± 0.011
UCCUGGAUGAGCAAGCAUAGUAUUUAGUAA,0.0379 ± 0.01,
UCGACCAUACAGCUUGCAUAGUAUUUAGUUA,0.86 ± 0.039,0.0901 ± 0.015
UCCUCCCUACAGCUUGCAUAGUAUUUAGUUA,1.09 ± 0.038,0.075 ± 0.016
UCGAGGUACAGCUUGCAUAGUAUUUAGUUA,1.04 ± 0.066,0.0604 ± 0.0095
UCCUGGAACAGCUUGCAAUGUAUUUAGUAA,0.146 ± 0.018,0.00598 ± 0.003
UCCUGCUACAGCUUGCAUUGUAUUAAGUUA,0.502 ± 0.038,0.00942 ± 0.0021
UCCUCCUACAGCUUCGAUAGUAUUUAGAAA,0.0755 ± 0.019,
UGGACCAACAGCUUGCUUAGUAUUUAGUUA,1.64 ± 0.092,0.0497 ± 0.01
AGGACCUACAGCAUGCUUAGUAUUUAGUUA,0.977 ± 0.058,0.0155 ± 0.0029
UCCUGCAUGAGCUUGCAUAGUAUUUAGUUA,0.92 ± 0.051,0.0506 ± 0.01
UCGACGAUCAGCUUGCAUAGUAUUUAGUUA,1.6 ± 0.047,0.0826 ± 0.017

Sequence,pre-steady-state target cleavage rate [1],pre-steady-state target cleavage rate [2]
AGGACCUACAGCUAGCAUAGUAUUUAGAAA,0.571 ± 0.066,0.00411 ± 0.0025
UCGACCUAACAGCUUGCAUAGUAUUUAGUUA,1.15 ± 0.069,0.0849 ± 0.017
AGGACGAACAGCUUGCAUAGUAUUUAGUUA,1.27 ± 0.045,0.084 ± 0.016
UCGACCUACAGCUAGCAUAGUAUUUAGUUA,1.28 ± 0.053,0.0292 ± 0.0072
UCCUGGAACAGCUUGCAUAGUUUUUAGUAA,0.191 ± 0.025,0.0332 ± 0.01
UCCUGGAACAGGUUGCAUAGUUUUUAGUUA,0.167 ± 0.016,0.0162 ± 0.0044
UCCUCCUACAGCUUCGAUAGUAUUUAGUAA,0.263 ± 0.031,
UCCAGGUACAGCUUGCAUAGUAUUUAGUUA,1.09 ± 0.04,0.0764 ± 0.011
UCGACCUACAGCUUGCGUAGUAUUUAGUUA,1.86 ± 0.066,0.0695 ± 0.018
UGGACCUAAGCUUGCAUAGUAUUUAGUUA,1.27 ± 0.083,0.0446 ± 0.012
UCCACCUUACAGCUUGCAUAGUAUUUAGUUA,1.03 ± 0.043,0.0654 ± 0.013
UCCACCUACUGCUUGCAUAGUAUUUACUUA,0.243 ± 0.025,0.0254 ± 0.0034
UCGACCUACAGCUUGCUUAGUAUUUAGUUA,1.66 ± 0.074,0.0474 ± 0.01
UGGCCUACAGCUUGCAUAGUAUUUAGUUA,1.46 ± 0.076,0.0761 ± 0.014
UCCUGGAUGUCCUUGCUUAGUAUUUAGUAA,0.00726 ± 0.004,
